The values that follow come from PubChem BioAssay (EPA / NIEHS).

By AC50 is commonly meant the concentration at which the activity in the assay is half-maximal.

Results filed as inconclusive are left out. Active and inactive are the calls of the source. How the source made its calls: active means hit-call score of the fitted dose curve at least 0.9, where 1 is the maximum; inconclusive means response in the unintended direction; inactive means score below 0.9.

The first assay addresses Thyroid hormone receptor alpha (Rattus norvegicus) + Thyroid hormone receptor beta (Rattus norvegicus) (UniProt P18113+P63059). As to the kind of experiment: TOX21_TR_LUC_GH3_Antagonist_Followup: Tox21 GH3 Thyroid Hormone Receptor Antagonism Luciferase Follow-Up Assay (AID 2283942). The gist of the method:
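Luminescence read-out (ONE-Glo, 30 min at room temperature) in GH3 reporter cells challenged with 1.0 nM T3 final. Compounds ran at 92 uM to 5nM over 15 concentrations for 24 h; DMSO served as negative control and baseline.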
In the case of `Nc1ccn([C@@H]2O[C@H](CO)[C@@H](O)[C@@H]2O)c(=O)n1`, the result was inactive.

On to `COc1cc2c(c(OC)c1OC)-c1ccc(OC)c(=O)cc1[C@@H](NC(C)=O)CC2`, for which the result was inactive.

`Cc1nccn1-c1ccc(Sc2cccc(C3(C(N)=O)CCOCC3)c2)cc1`: the half-maximal activity concentration (AC50) is 32.9 µM (active).

Tested on in a further assay: not listed separately
In words: TOX21_TRB_BLA_Antagonist_Followup_viability: Viability Assessment in the Tox21 Thyroid Hormone Receptor beta Antagonism Beta-lactamase (BLA) Follow-Up Assay (AID 2283961). The text has this: The GeneBLAzer TRb-UAS-bla HEK293T assay kit for human TRb (ThermoFisherScientific Catalog No. K1684) was used as a secondary assay for specificity (TRb-bla).This assay contained the ligand-binding domain (LBD) of the human TRb fused to the DNA-binding domain of GAL4 stably integrated in the GeneBLAzer UAS-bla HEK293Tcell line. The reporter gene, b-lactamase, is under the transcriptional control of a UAS that binds the GAL4 DNA-binding domain. A cell viability assay was run in parallel for these cells as well using the CellTiter-Glo viability assay kit.TOX21_TRB_BLA_Antagonist_Followup_viability is a component of the TOX21_TRB_BLA_Antagonist_Followup assay. This component measures cell viability using the CellTiter-Glo Luciferase-coupled ATP quantitation.TOX21_TRB_BLA_Antagonist_Followup_viability used a type of viability reporter where loss-of-signal activity can be used to understand changes in the cell viability. Furthermore, this assay endpoint can be referred to as a secondary readout, because this assay has produced multiple assay endpoints where this one serves a viability function. […]
Cell Media Required: Growth (90% DMEM/F-12, 10% Fetal Bovine Calf Serum, 100U/ml Penicillin, 100 ug/ml Streptomycin), Assay (10ng/mL sodium selenite, 10 ug/mL humanapo-transferrin, 10 uM ethanolamine, 10 ug/mL insulin, 500 ug/mL bovine serum albumin (BSA))Assay Protocol: TRb-bla cells were dispensed at 3,000 cells/well in 5 uL of the assay medium containing phenol red-free DMEM with 2% charcoal-stripped FBS in 1,536-well black-wall/clear-bottom plates using an FRD. […] After 2-h incubation at room temperature, the fluorescence intensity was measured using an Envision plate reader. Data were expressed as the ratio of 460:530nm. The cytotoxicity of the compounds was measured in the same plates by adding 4 uL of CellTiter-Glo reagent to each well and incubating the plates at room temperature for 30 min. […] Data were expressed as relative fluorescence units (cell viability assay) and relative luminescence units (luciferase reporter assay).
With `Nc1ccn([C@@H]2O[C@H](CO)[C@@H](O)[C@@H]2O)c(=O)n1`, the call was inactive.

With `COc1cc2c(c(OC)c1OC)-c1ccc(OC)c(=O)cc1[C@@H](NC(C)=O)CC2`, the compound was classed as inactive.

In the case of `Cc1nccn1-c1ccc(Sc2cccc(C3(C(N)=O)CCOCC3)c2)cc1`, the compound was called inactive.

The target in another assay is THRB (gene 7068) (UniProt P10828). In words: TOX21_TRB_COA_Antagonist_Followup_ratio: Tox21 Thyroid Hormone Receptor beta Antagonism through Coactivator Recruitment Follow-Up Assay, Ratio (AID 2283967). A digest of the protocol: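 GST-TRb LBD 5.0 nM + 0.10% BSA, compound added; fluorescein-SRC-2 peptide 200 nM, Tb-anti-GST Ab 2 nM. TR-FRET, ex 340 / em 520:495 ratio. Norm: DMSO 0%, T3 100%.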
Sequence of THRB (gene 7068) (P10828 whole entry, looked up, the tested form may be a part): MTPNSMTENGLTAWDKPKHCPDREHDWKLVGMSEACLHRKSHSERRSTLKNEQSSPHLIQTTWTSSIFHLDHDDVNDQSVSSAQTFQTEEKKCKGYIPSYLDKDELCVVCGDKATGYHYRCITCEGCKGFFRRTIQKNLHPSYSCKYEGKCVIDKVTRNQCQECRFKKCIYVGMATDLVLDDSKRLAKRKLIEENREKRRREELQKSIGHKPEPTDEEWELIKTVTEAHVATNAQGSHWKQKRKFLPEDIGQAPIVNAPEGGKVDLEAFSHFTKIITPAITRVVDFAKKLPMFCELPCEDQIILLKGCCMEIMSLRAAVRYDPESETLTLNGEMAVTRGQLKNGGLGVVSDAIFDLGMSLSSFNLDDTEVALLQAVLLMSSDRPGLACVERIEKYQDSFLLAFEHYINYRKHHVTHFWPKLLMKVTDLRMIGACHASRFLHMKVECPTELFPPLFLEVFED
Turning to `Nc1ccn([C@@H]2O[C@H](CO)[C@@H](O)[C@@H]2O)c(=O)n1`, the result was inactive.

Turning to `COc1cc2c(c(OC)c1OC)-c1ccc(OC)c(=O)cc1[C@@H](NC(C)=O)CC2`, the result was inactive.

`Cc1nccn1-c1ccc(Sc2cccc(C3(C(N)=O)CCOCC3)c2)cc1`: the outcome was inactive.
